Abeta yeast res = qHTS for compounds that reverse cellular toxicity of Amyloid beta (A-beta) peptide in yeast: Primary Screen; Potency, µM (highest dose often 46.1 µM), hits mostly activators; 0.063% of 410,000 active; yeast expressing A-beta42, growth rescue, OD600, 48 h; response scale: 0% DMSO, 100% iron-clioquinol control; further: nearly all actives have a fitted effect of over 55% in size
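Growth rescue measured by 600 nm absorbance after 48 h yeast culture at 30 C with compound. Values normalized between DMSO and an equimolar ferric chloride plus clioquinol control.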
TDP-43 yeast inh = qHTS of TDP-43 Inhibitors; TDP-43 expressing yeast growth rescue, BacTiter-Glo, 24 h; Potency, µM (series often up to 46.1 µM), usual class: activators; 1.8% of 410,000 active; further: nearly all actives have a fitted effect of over 50% in size
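Growth rescue of TDP-43-toxic yeast measured as ATP luminescence (BacTiter-Glo). Cells grown to mid-log in raffinose, induced in galactose at OD600=0.02, exposed to compound 24 hr at 30 deg C.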
FUS suppressor = qHTS for Suppressors of FUS Proteinopathy: Primary screen using FUS-linked yeast assay. S. cerevisiae FUS-expressing, growth rescue, OD600, 24 h. AID 1347120, 2019. Potency, µM (doses to about 76.6 µM), usual class: activators. 0.24% of 390,000 active; further: nearly all actives have a fitted effect of over 55% in size
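S. cerevisiae expressing FUS from galactose induction served as the toxicity model. Growth after 24hr at 30C, read as absorbance at 600 nm, indicates suppression of toxicity; compounds dosed at several concentrations.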
aSyn yeast inh = qHTS of alpha-syn Inhibitors. Yeast expressing alpha-synuclein, growth rescue, BacTiter-Glo, 24 h. Potency, µM (highest dose often 46.1 µM), hits mostly activators. 0.14% of 370,000 active. AID 652106, 2013; further: nearly all actives have a fitted effect of over 65% in size
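Screening used galactose-induced yeast with toxic alpha-synuclein levels, exposed to compound for 24 hr at 30 deg C. Cell growth, read with BacTiter-Glo luminescence, gave the measured signal.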
A number is an active result. Most compounds without a hit are left out; they make up all but 2.1% or so of the library. The call rests on the fitted dose curve; in most records, active means well fitted curve in the direction sought with a large enough effect; inconclusive means small, poorly fitted or top-dose-only effect, or another doubt; inactive means no such curve, though single readings can be large; an effect the other way counts as inactive or inconclusive.

For COc1ccc(S(=O)(=O)c2cn(C)c3cc(N4CCOCC4)c(F)cc3c2=O)cc1 the results were Abeta yeast res inactive, TDP-43 yeast inh inactive and FUS suppressor inactive.
Screening C[C@@H]1CCCCO[C@@H](CN(C)S(=O)(=O)c2ccccc2)[C@@H](C)CN([C@H](C)CO)C(=O)c2cc(NS(=O)(=O)c3ccc(F)cc3)ccc2O1 returned Abeta yeast res inactive, TDP-43 yeast inh inactive, FUS suppressor 14µM and aSyn yeast inh inactive.
For O=C(N/N=C/c1cccnc1)c1ccccc1Br the results were Abeta yeast res inactive, TDP-43 yeast inh inactive, FUS suppressor inactive and aSyn yeast inh inactive.
Screening CCc1ccccc1N1CC(c2nc3ccccc3n2CCCCOc2ccccc2OC)CC1=O (stereo unspecified) returned Abeta yeast res inactive, TDP-43 yeast inh inactive and FUS suppressor inactive.
`Clc1ccccc1-c1cnc2sc(NCc3ccc4c(c3)OCO4)nn12` gave Abeta yeast res inactive, TDP-43 yeast inh 3.98µM, FUS suppressor inactive and aSyn yeast inh inactive.
Screening O=C(NCc1ccco1)c1cccc(Br)c1 returned Abeta yeast res inactive, TDP-43 yeast inh inactive, FUS suppressor inactive and aSyn yeast inh inactive.
Screening Cc1cc(C)c2nc(NNC(=O)c3cc(-c4cccs4)nc4ccccc34)sc2c1 returned Abeta yeast res inconclusive, TDP-43 yeast inh inconclusive, FUS suppressor inactive and aSyn yeast inh inactive.
For COC(=O)c1ccccc1NC(=O)CSc1nnc(Cc2ccc(Cl)cc2)o1 the results were Abeta yeast res inactive, TDP-43 yeast inh 25µM, FUS suppressor inactive and aSyn yeast inh inactive.
For CCC(CC)C(=O)N1CCN(Cc2nc3ccccc3c(=O)[nH]2)CC1 the results were Abeta yeast res inactive, TDP-43 yeast inh inactive, FUS suppressor inactive and aSyn yeast inh inactive.
For CSc1nnc(Nc2ccccc2C)s1 the results were Abeta yeast res inactive, TDP-43 yeast inh 11µM, FUS suppressor inactive and aSyn yeast inh inactive.
For COc1cccc(C(=O)NC(=S)Nc2ccccc2N2CCOCC2)c1 the results were Abeta yeast res inactive, TDP-43 yeast inh 13µM and aSyn yeast inh inactive.
`Cc1ccn2c(Cc3ccccc3)c(-c3ccc(F)cc3)nc2c1` gave Abeta yeast res inactive, TDP-43 yeast inh inactive, FUS suppressor inactive and aSyn yeast inh inactive.
`O=C(CSCc1ccccc1)Nc1cc([N+](=O)[O-])ccc1F` gave Abeta yeast res inactive, TDP-43 yeast inh 11.2µM, FUS suppressor inactive and aSyn yeast inh inactive.
`Cc1cccc(OCC(=O)Nc2ccc(N3CCCC3)cc2)c1C` gave Abeta yeast res inactive, TDP-43 yeast inh inactive, FUS suppressor 25µM and aSyn yeast inh inactive.
For CCCNC(=O)c1ccc2c(c1)N=C(C)c1c(C)ccc(C)c1S2 the results were Abeta yeast res inactive, TDP-43 yeast inh inconclusive, FUS suppressor inactive and aSyn yeast inh inactive.
`COc1ccc(OC)c(Nc2nc(-c3cccs3)cs2)c1` gave Abeta yeast res inactive, TDP-43 yeast inh 16µM, FUS suppressor inactive and aSyn yeast inh inactive.
For Cc1ccc2nc(NCc3ccccc3)c(C=NCc3cccnc3)c(=O)n2c1 the results were Abeta yeast res inactive, TDP-43 yeast inh inactive, FUS suppressor inactive and aSyn yeast inh inactive.
CC(C)(C)c1ccc(-c2nc3n(c(=O)c2C#N)CCS3)cc1 was read as Abeta yeast res inactive, TDP-43 yeast inh 20µM, FUS suppressor inactive and aSyn yeast inh inactive.
Screening O=C(COCc1cc(-c2cccs2)on1)NCc1ccccc1Cl returned Abeta yeast res inactive, TDP-43 yeast inh 13µM and FUS suppressor inactive.
`COc1cccc(C(C(=O)NCc2ccco2)N(Cc2ccco2)C(=O)Cn2nnc3ccccc32)c1` (stereo unspecified) gave Abeta yeast res inactive, TDP-43 yeast inh inactive, FUS suppressor inactive and aSyn yeast inh inactive.
Screening O=C(NNC(=S)NC(=O)c1ccccc1)c1cccnc1 returned Abeta yeast res inactive, TDP-43 yeast inh inactive, FUS suppressor inactive and aSyn yeast inh inactive.
O=C(NCCNc1ccc([N+](=O)[O-])cc1C(F)(F)F)c1ccc(F)cc1 was read as Abeta yeast res inactive, TDP-43 yeast inh inconclusive and aSyn yeast inh inactive.
For COc1cc(NC(=O)c2cc(C(C)C)on2)cc(OC)c1OC the results were Abeta yeast res inactive, TDP-43 yeast inh inconclusive, FUS suppressor inactive and aSyn yeast inh inactive.
Screening COc1ccc2oc(-c3ccccc3)c(C(N)=O)c2c1 returned Abeta yeast res inactive, TDP-43 yeast inh 12.6µM, FUS suppressor inactive and aSyn yeast inh inactive.
For Cc1cc(C(=O)COc2ccc(F)cc2Br)c(C)n1C the results were Abeta yeast res inactive, FUS suppressor inactive and aSyn yeast inh inactive.
CCOc1ccc(NS(=O)(=O)c2ccc(-c3cnc(C4CC4)o3)cc2)cc1 was read as TDP-43 yeast inh 35.5µM, FUS suppressor inconclusive and aSyn yeast inh inconclusive.
For O=C(CSc1nnc(-c2cccnc2)n1Cc1ccccc1)N1CCOCC1 the results were Abeta yeast res inactive, TDP-43 yeast inh inactive, FUS suppressor inactive and aSyn yeast inh inactive.
COc1ccc(NC(=O)c2c(NCc3cccc(OC)c3)sc3c2CCCC3)cc1 was read as Abeta yeast res inactive, TDP-43 yeast inh inactive and FUS suppressor inconclusive.
Screening CCn1ccc2c(OCC(=O)Nc3ccc(C)c(Cl)c3)cccc2c1=O returned Abeta yeast res inactive, TDP-43 yeast inh 22µM and FUS suppressor inconclusive.
For COc1ccccc1OC(C)C(=O)Nc1cccc(-c2nc3ccccc3o2)c1 (stereo unspecified) the results were Abeta yeast res inactive, TDP-43 yeast inh inconclusive and FUS suppressor inactive.
`Cc1ccc(Sc2ncccc2[N+](=O)[O-])cc1` gave Abeta yeast res inactive, TDP-43 yeast inh inconclusive, FUS suppressor inactive and aSyn yeast inh inactive.
For O=C(c1ccc(Br)o1)N1CCN(c2ccc(F)cc2)CC1 the results were Abeta yeast res inactive, TDP-43 yeast inh 13µM, FUS suppressor inactive and aSyn yeast inh inactive.
For COC(=O)/N=C(/Cc1ccc(OC)cc1)c1ccc(OC)cc1 the results were Abeta yeast res inactive, TDP-43 yeast inh 22µM, FUS suppressor inactive and aSyn yeast inh inactive.
`N/C(=N\OC(=O)CCCc1ccccc1)c1ccc([N+](=O)[O-])cc1` gave Abeta yeast res inactive, TDP-43 yeast inh 22µM and aSyn yeast inh inactive.
For COC(=O)[C@]12CCCCC=C1N(Cc1ccc(Cl)cc1Cl)C(=O)[C@H](CC(=O)N1CCOCC1)C2 the results were Abeta yeast res inactive, TDP-43 yeast inh 18µM, FUS suppressor inconclusive and aSyn yeast inh inactive.
For CC(=O)N1CCc2c(sc3c2c(=O)n(CCc2ccccc2)c(=O)n3Cc2ccc(F)cc2)C1 the results were Abeta yeast res inactive, TDP-43 yeast inh 16µM and FUS suppressor inconclusive.
Screening CC(C)COc1ccc(-c2nn(-c3ccccc3)cc2CO)cc1 returned Abeta yeast res inactive, TDP-43 yeast inh 28µM, FUS suppressor inactive and aSyn yeast inh inactive.

Bioassay records: PubChem BioAssay, National Center for Advancing Translational Sciences (NCATS)
